Compound activity deposited in PubChem by National Center for Advancing Translational Sciences (NCATS).
Shown are actives, neighbours in structure and some others; about 11% of the full set was active somewhere.
hNpr1 antagonist = blocks ANP-stimulated signaling of human Npr1 receptor | P16066 | HEK293 hNpr1 GloSensor cGMP, ANP-stimulated luminescence | Potency, µM (top dose mostly 46.3 µM), hits mostly inhibitors | 76,000 tested, 1.6% active | AID 1347048; calls by dose curve; further: nearly all actives have a fitted effect of over 60% in size
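HEK293 cells stably expressing human Npr1 and cGMP GloSensor pGS-40F, loaded 2 h with 2% GloSensor reagent, given compound 30 min at room temperature. Luminescence read before and 20 min after 0.1 nM hNppA.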
FLuc inh = Photinus pyralis luciferase inhibition; Potency, µM (series often up to 115 µM), usual class: inhibitors; 76,000 tested, 2.5% active; purified P. pyralis luciferase, luminescence, biochemical; further: nearly all actives have a fitted effect of over 65% in size
Target sequence (P08659 whole entry, looked up): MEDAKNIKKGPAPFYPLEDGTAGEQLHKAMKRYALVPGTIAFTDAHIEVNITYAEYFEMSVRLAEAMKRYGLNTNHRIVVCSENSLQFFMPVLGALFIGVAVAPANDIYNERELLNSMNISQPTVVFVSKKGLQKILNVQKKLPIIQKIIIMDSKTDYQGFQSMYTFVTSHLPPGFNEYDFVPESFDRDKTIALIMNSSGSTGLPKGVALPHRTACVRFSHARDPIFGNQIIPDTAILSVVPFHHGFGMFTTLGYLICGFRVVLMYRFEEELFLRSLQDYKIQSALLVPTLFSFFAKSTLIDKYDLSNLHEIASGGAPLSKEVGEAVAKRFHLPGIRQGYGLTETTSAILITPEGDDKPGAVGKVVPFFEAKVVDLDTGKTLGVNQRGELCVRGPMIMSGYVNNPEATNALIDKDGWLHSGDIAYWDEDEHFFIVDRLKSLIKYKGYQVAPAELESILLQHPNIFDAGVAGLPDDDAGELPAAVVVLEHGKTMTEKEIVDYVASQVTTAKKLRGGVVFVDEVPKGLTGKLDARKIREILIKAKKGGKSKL
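Cell-free enzyme assay, 10nM P. pyralis luciferase, luciferin and ATP each at 10uM. Inhibition profiled over a 6-point titration, read as luminescence.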
HEK cytotox = HEK 293 cell cytotoxicity; 94,000 tested, 6.6% active; Potency, µM (titrated, usually from 115 µM), actives largely listed as inhibitors; HEK 293 viability, ATP luminescence (CellTiter-Glo), 48-72 h; further: nearly all actives have a fitted effect of over 60% in size
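CellTiter-Glo luminescence (cellular ATP) was read after 48 or 72 hr of compound exposure at 37 degree Celsius. Cells were HEK 293 plated at 250 cells/well.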
3T3 cytotox = kills NIH 3T3 cells. NIH 3T3 viability, CellTiter-Glo ATP luminescence, 48-72 h. Potency, µM (doses to about 96.7 µM), actives largely listed as inhibitors. 94,000 tested, 4.3% active; further: nearly all actives have a fitted effect of over 55% in size
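Cytotoxicity was measured by CellTiter-Glo ATP luminescence after 48 or 72 h compound exposure at 37 °C. Mouse NIH 3T3 fibroblasts were seeded at 400 cells/well and dosed by 23 nL pin transfer.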
Of the large screens only hits and unclear results are named; the others gave an inactive call. Unless noted, the call rests on the fitted dose curve; in most records, active means well fitted curve in the direction sought with a large enough effect; inconclusive means small, poorly fitted or top-dose-only effect, or another doubt; inactive means no such curve, though single readings can be large; an effect the other way counts as inactive or inconclusive.

CN1CCN(c2cc(=O)c3ccnc(-c4ccnn4C)c3o2)CC1	3T3 cytotox 40µM
O=C(c1cccc(F)c1)N1CCCC(c2noc(COc3ccccc3F)n2)C1 (configuration not stated)	HEK cytotox 71µM, 3T3 cytotox inconclusive
Cc1ccc(NC(=O)Cn2c(=O)n(-c3ccccc3)c(=O)c3c2cc(C)n3C)cc1	HEK cytotox 39.8µM, 3T3 cytotox 22.4µM
CC(=O)N1CCn2c(nn(-c3ccc([N+](=O)[O-])cc3)c2=O)C1	HEK cytotox inconclusive
Cn1cnc(S(=O)(=O)N2CC[C@@H]3COCCN(Cc4ccccc4)[C@@H]3C2)c1	none
CNC(=O)CCn1ncc2cc(OC3CCc4cccc(-c5cccnc5)c43)ccc21 (configuration not stated)	HEK cytotox 100µM, 3T3 cytotox inconclusive
O=C(Nc1cccc(Cl)c1)c1nc2sccn2c1-c1ccc(F)cc1	HEK cytotox inconclusive (no result: hNpr1 antagonist, FLuc inh)
COc1ccc(NC(=O)c2ccc3c(c2)NC(C)(COCC2CC2)CO3)cn1 (configuration not stated)	FLuc inh inconclusive, HEK cytotox inconclusive, 3T3 cytotox inconclusive
CN(C)c1cccc(C(=O)NC2CCCN(c3cc(-c4ccc(Cl)cc4)[nH]n3)C2)c1 (configuration not stated)	FLuc inh inconclusive, HEK cytotox inconclusive, 3T3 cytotox inconclusive
Cc1cc(NC(=O)CCn2ccn3nc4c(c3c2=O)CCCC4)ccc1F	HEK cytotox inconclusive
O=[S+]1([O-])NC2(CCCN(Cc3ccccc3C(F)(F)F)C2)CNc2ccccc21 (configuration not stated)	HEK cytotox 44.7µM, 3T3 cytotox inconclusive
COc1ccc(Cl)cc1-c1ccc2c(c1)C(=O)N1CC[C@H](NC(=O)NC(C)C)[C@H]1C(=O)N2	HEK cytotox inconclusive
Cc1nn2c(c1-c1ccccc1OCc1ccccc1)N(Cc1nccn1C)CCC2	HEK cytotox 100µM, 3T3 cytotox inconclusive
O=C(NCc1ccco1)N1CCc2nc3cc(-c4ccccc4Cl)[nH]n3c(=O)c2C1	FLuc inh 14µM, HEK cytotox inconclusive, 3T3 cytotox inconclusive
Fc1ccccc1-c1noc2c1CN(Cc1cccn1-c1nccs1)CC2	HEK cytotox inconclusive
Cc1oc(C(O)c2cncnc2)nc1C(=O)Nc1ccc2c(c1)NC(=O)CO2 (configuration not stated)	3T3 cytotox inconclusive
CCc1cccc(C)c1NC(=O)Cn1cccc1-c1nc(-c2ccc(OC)c(F)c2)no1	none
CCCNc1cc(N2CCC(CCC(=O)N3CCN(c4ccccc4F)CC3)CC2)ncn1	hNpr1 antagonist 13µM, FLuc inh inconclusive, HEK cytotox inconclusive, 3T3 cytotox inconclusive
CC(C)NC(=O)N1CCC(C(=O)N2CCCC(c3nc4ncccc4[nH]3)C2)CC1 (configuration not stated)	none (no result: hNpr1 antagonist, FLuc inh)
CSc1ccc(-c2cccc(C(=O)NCC(=O)NCc3ccc4c(c3)OCO4)c2)cc1	HEK cytotox inconclusive (no result: hNpr1 antagonist, FLuc inh)
CCOc1ccc(C(=O)NC2CCCN(c3cc(-c4ccc(OC)cc4)[nH]n3)C2)cc1 (configuration not stated)	FLuc inh inconclusive, HEK cytotox inconclusive
COc1ccc(NC(=O)N2CCC(C)(c3noc(C)n3)CC2)cc1OC	none (no result: hNpr1 antagonist, FLuc inh)
Cc1ccc(Nc2ccnc(N3CC4CCC(C3)N4CC(F)(F)F)n2)cc1	HEK cytotox 39.8µM, 3T3 cytotox 28.2µM (no result: hNpr1 antagonist, FLuc inh)
OCC1CN(C2CCC2)CC12CCN(Cc1ccc(F)cc1)CC2 (configuration not stated)	HEK cytotox 45µM, 3T3 cytotox inconclusive
CCN1c2cc(C(=O)Nc3ccc(N(C)C)cc3)ccc2C(=O)N2CCCCCC21 (configuration not stated)	FLuc inh 18µM, HEK cytotox 40µM, 3T3 cytotox inconclusive
CC1=C[C@@H](CN2CCCCC2)[C@H](C(C)C)C[C@H]1Cc1nnc(-c2cncn2C)o1	HEK cytotox 100µM, 3T3 cytotox inconclusive
CC(=O)NC1CCCc2c1[nH]c1ccc(Cl)cc21 (configuration not stated)	HEK cytotox inconclusive, 3T3 cytotox inconclusive
O=C(Nc1cc(-c2ccncc2)nn1-c1ccccc1)c1ccc(Cl)cc1	HEK cytotox 79µM, 3T3 cytotox inconclusive (no result: hNpr1 antagonist, FLuc inh)
CC(=O)Nc1cccc(-c2nc(-c3c(C)noc3C)cc3c2cc(-c2ccccc2)n3C)c1	HEK cytotox inconclusive, 3T3 cytotox 11µM
Cc1ccccc1CCN1CCCC(CN(C)C(=O)c2cc3ccccc3[nH]2)C1 (configuration not stated)	hNpr1 antagonist inconclusive, HEK cytotox 22µM, 3T3 cytotox inconclusive
CC(C)(C)CC(=O)N1CCCC(C(=O)Nc2cccc(-c3ccc(F)cc3)c2)C1 (configuration not stated)	HEK cytotox inconclusive, 3T3 cytotox inconclusive
O=C(NC1CCN(c2ccc3nnc(-c4ccccc4)n3n2)CC1)c1cccc(C(F)(F)F)c1	none (no result: hNpr1 antagonist, FLuc inh)
Cc1cc(=O)n(CC(=O)Nc2ccc(Br)cc2)c(N(C)Cc2ccccc2)n1	hNpr1 antagonist inconclusive, HEK cytotox inconclusive, 3T3 cytotox inconclusive
Cc1nn2c(c1-c1ccccc1Oc1ccccc1)N([S+](=O)([O-])c1cccnc1)CCC2	HEK cytotox inconclusive, 3T3 cytotox inconclusive
c1ccc(CN2CCNc3cc(Nc4ccc(N5CCOCC5)cc4)ncc3C2)cc1	HEK cytotox 89.1µM, 3T3 cytotox inconclusive
CC(C)CNc1ccc2c(n1)C(C)(C(=O)Nc1cccnc1)CN(Cc1ccccc1)C2 (configuration not stated)	HEK cytotox 50µM, 3T3 cytotox 28µM
COc1ccccc1C(=O)N1CCCn2nc(C)c(-c3ccccc3C(C)C)c21	HEK cytotox 89µM, 3T3 cytotox inconclusive
Cc1nc(-c2ccc(Cl)cc2)n(Cc2ccccc2)c(=O)c1CCO	HEK cytotox 44.7µM, 3T3 cytotox inconclusive
CCOC(=O)C1(Cc2ccc(Cl)cc2)CCNCC1	HEK cytotox inconclusive, 3T3 cytotox inconclusive
CCOc1ccccc1C(=O)N1CCC(Cc2nc(-c3ccc(F)cc3)no2)CC1	hNpr1 antagonist inconclusive, HEK cytotox inconclusive, 3T3 cytotox inconclusive
COCCNC(=O)c1ccc2c(c1)C1(CCN(C)C1)CN2Cc1csc(C)n1 (configuration not stated)	3T3 cytotox inconclusive
COc1cccc(OCC(=O)c2ccc3c(c2)N(C(C)C(=O)NCCc2ccccc2)C(=O)CO3)c1 (configuration not stated)	HEK cytotox inconclusive, 3T3 cytotox inconclusive
CSCCNC(=O)C1CCN(c2nccc(Nc3ccccc3Cl)n2)CC1	HEK cytotox inconclusive, 3T3 cytotox 35.5µM (no result: hNpr1 antagonist, FLuc inh)
COc1ccc(C)cc1NC(=O)Cn1cccc1-c1nc(-c2ccc3c(c2)OCO3)no1	HEK cytotox inconclusive, 3T3 cytotox 40µM
